Pf Dd2 growth: Plasmodium falciparum Dd2 growth inhibition. P. falciparum Dd2 growth, SYBR Green, 72 h. Potency, µM (doses to about 28.9 µM), hits mostly inhibitors. 4.3% of 120,000 active; active = well fitted inhibition curve with a large enough effect; also: nearly all actives have a fitted effect of over 65% in size
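Readout: SYBR Green fluorescence, 485 nm excitation, 535 nm emission, after ~16 h lysis at 37C. Before that, Dd2-infected red cells (2.5% hematocrit) grew 72 h with compound, 29 uM top final concentration.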
Large screens that a line does not name were inactive. This is one part of a sample in which hits are shown more often than they occur.

COc1ccc(-c2nc(C)nc3c2CN(Cc2ccc(NC(C)=O)cc2)CC3)cc1	none
CCN(Cc1ccncc1)Cc1cn(-c2ccccc2)nn1	none
CCn1cc(C(=O)NCc2ccccc2Cl)c(=O)c2cc(S(=O)(=O)N3CCc4ccccc4C3)ccc21	Pf Dd2 growth 10µM
O=C(Nc1cccc(Cl)c1)c1c(NC(=O)C(F)(F)F)sc2c1CCCC2	Pf Dd2 growth 13µM
O=C(NC(c1ccccc1)c1ccccc1)c1cnc2c(c1)N(C(=O)Cc1ccc(O)cc1)CCC2	Pf Dd2 growth 13µM
O=[S+]1([O-])NCC2(CCN(Cc3ccccc3)C2)Nc2ccccc21 (centres undefined)	none
COc1cc(C2c3c(-c4cc(C)ccc4O)n[nH]c3C(=O)N2Cc2cccnc2)cc(OC)c1OC (centres undefined)	none
CC(=O)Nc1ccc(CN2CCc3nc(C(C)C)nc(-c4ccc(Cl)cc4)c3CC2)cc1	Pf Dd2 growth 1.12µM
O=C(c1cccnc1)N1CCC2(CC1)C(=O)NN=C2C1CC1	none
COc1ccc(CC(=O)NCc2ccc3c(c2)CCN3C(=O)c2cccc(C)c2)cc1	none
Cc1ccc(NC(=O)C2CCCN2S(=O)(=O)c2cccc3nsnc23)c(Br)c1 (centres undefined)	Pf Dd2 growth 7.1µM
CCn1cc(CN2CCCC(c3nc(CCOc4cccc(C)c4)no3)C2)cn1 (centres undefined)	none
Cc1oc(C(O)c2ccccc2)nc1C(=O)Nc1ccc(C(=O)Nc2ccccc2)cc1 (centres undefined)	none
O=C(CC1CCN(C(=O)c2cccc(F)c2)C1)NCc1ccccc1 (centres undefined)	none
COC(=O)[C@H](Cc1ccc(OC)cc1)NC(=O)[C@@H]1CNCCN1C(C)=O	none
CS(=O)(=O)N1CCCCCNC(=O)CC1c1ccccc1 (centres undefined)	none
Cn1c(SCC(=O)Nc2ccccc2F)nc2c([nH]c3ccccc32)c1=O	none
COCCS(=O)(=O)c1ncc(CN2CC[C@@H]3CCCC[C@H]3C2)n1Cc1ccccc1	Pf Dd2 growth 6.3µM
CN(C)c1cccc(C(=O)N2CCC(n3cc(-c4nc(-c5ccccc5)no4)nn3)C2)c1 (centres undefined)	none
COCc1cc(C[C@@H]2C[C@H](NC3CCN(C(C)=O)CC3)C2(C)C)no1	none
Nc1nccc(N2CCN(Cc3ccccc3F)C(CCO)C2)n1 (centres undefined)	none
Cc1cc(C(=O)N2CCC(N3C(=O)C(OCC4CC4)C34CCOCC4)CC2)n(C)n1 (centres undefined)	none
O=C1NC(C(=O)NCc2ccc(Cl)cc2)Cn2cccc21 (centres undefined)	none
CC1=C[C@@H](CNC(=O)COc2ccccc2)[C@H](C(C)C)C[C@H]1CC(=O)NCCN1CCOCC1	none
O[C@@H]1C[C@@H](c2nc(C3CC3)no2)N(Cc2ccc(OC(F)(F)F)cc2)C1	none
O=C(Nc1cccc(-c2nc3ccccc3o2)c1)c1cc([N+](=O)[O-])ccc1N1CCOCC1	Pf Dd2 growth 8.91µM
CCCc1ccc(-c2ccc(C(=O)Oc3ccc(OCC)cc3)cc2)nc1	none
CN1CCN(c2ccc3ncc(Nc4ccc(OC(F)(F)F)cc4)n3n2)CC1	Pf Dd2 growth 3.5µM
Cc1nn2c(c1-c1ccccc1Oc1ccccc1)N(CC1CC1)CCC2	none
Cc1cccc(NC(=O)N2CC(Oc3ccc(-c4nc(-c5ccccc5)no4)cc3)C2)c1	none
CN1C[C@H](NC(=O)c2cnccn2)CCC[C@@H](C(=O)NCc2cc(F)cc(F)c2)CC1=O	none
CCOC(=O)c1cnc2c(C(F)(F)F)cccc2c1Nc1cccc(C(=O)OC)c1	Pf Dd2 growth 2.8µM
O=C(N[C@@H]1CCN(C(=O)CSc2ccccn2)C[C@H]1O)c1ccncc1	none
CN1CCN(c2ncc(C(=O)O)c(-c3ccccc3)n2)CC1	none
O=C(CC(F)(F)F)N1CCC(c2noc(-c3ccccc3)n2)C1 (centres undefined)	none
Cc1ccc(S(=O)(=O)c2nnn3c2nc(NCc2ccccc2)c2sccc23)cc1	none
COc1ccc(-c2cc(N3CCCN(C(=O)c4cccc(Cl)c4)CC3)n[nH]2)cc1	none
CCOCc1nc(C2CCCN(C(=O)c3ccc(C)c(F)c3)C2)no1 (centres undefined)	none
CC1(c2ccccc2)N(Cc2ccccc2F)C(=O)OC12CCN(C(=O)CN1CCOCC1)CC2 (centres undefined)	none
COc1ccc(C(=O)NCC(=O)N2CCCCCNC(=O)CC2c2ccccc2)cn1 (centres undefined)	none
CS(=O)(=O)c1ccc(OC[C@H]2C[C@@H](NC(=O)c3cccnc3)[C@H](O)[C@@H]2O)cc1	none
c1cc(CN2CCNc3cc(-c4ccsc4)ncc3C2)ccn1	none
N#Cc1ccc(C(=O)Nc2ccc3ncnc(N4CCCCC4)c3c2)cc1	none
Cc1[nH]cnc1CN1CCCC(c2nnc(CN3CCC(O)CC3)n2C)C1 (centres undefined)	none
COc1cccc(Nc2ccnc(-c3nnc(C)n3C3CCCCC3)c2)c1	none
O=C(CCCc1ccccc1)N[C@@H]1CN(c2ccncn2)C[C@H]1CO	none
COc1ccc(CN2Cc3cc(NC(=O)c4cccc(F)c4)ccc3OCC2=O)c(OC)c1	none
CCc1c(C)sc2c1CCN(Cc1ccccc1F)C2c1ccccc1 (centres undefined)	Pf Dd2 growth 3.2µM
Cc1ccc(CN2C(=O)[C@@H]3C[C@@H](O)CN3C3(CN(Cc4ccc(Cl)cc4)C3)C2=O)o1	none
CCOc1ccc(-n2nc3ccc(NC(=O)c4ccc(C)cc4C)cc3n2)cc1	none
O=C1NCc2ccccc2CC12CCCN2Cc1cc(O)cc(O)c1 (centres undefined)	none
COCC(=O)N[C@@H]1CN(Cc2ccco2)CC[C@@H]1c1n[nH]c(C)n1	none
CC(C)Oc1ccc(CN2CCc3n[nH]c(=O)n3CC2)cc1	none
COCC1CN(C2CCC2)CC12CCN(C(=O)c1ccn[nH]1)CC2 (centres undefined)	none
O=C(CN1C(=O)CNC1=O)NCc1cccnc1Oc1ccccc1F	none
COc1ccccc1-c1nc(C(=O)NCc2cccs2)n2ccccc12	none
O=C(NCCc1ccccc1)c1ccc2c(c1)N(Cc1ccc(F)cc1)C(=O)c1ccccc1S2	none
CNC(=O)N1CCC(C2CCN(C(=O)Cc3cccs3)C2)CC1 (centres undefined)	none
O=C(CN1C(=O)C2(SCC(=O)N2c2cccc(Cl)c2)c2ccccc21)NCc1ccccc1 (centres undefined)	Pf Dd2 growth 11µM
COCc1ccc2c(c1)c(OC(C)(C)C(=O)NC1CCC(O)CC1)nn2Cc1ccccc1 (centres undefined)	none
CN(CC1CCOC1)S(=O)(=O)c1ccc(F)c(F)c1 (centres undefined)	none
Cc1ccc2nc(Cl)c3cc(C(=O)N4CCCCC4C)sc3c2c1 (centres undefined)	none
Cc1ccc(S(=O)(=O)c2nnn3c2nc(N2CCCC2)c2sccc23)cc1C	none
C=CCNC(=O)N[C@H]1CO[C@H]2[C@@H]1OC[C@@H]2Nc1nccc(-c2ccccc2OC)n1	none
COc1cccc(NC(=O)CSC2=Nc3ccccc3C3=NC(CC(=O)NCc4cccs4)C(=O)N23)c1 (centres undefined)	none
CC(Cc1ccncc1)Nc1nccc(-c2cnn(-c3ccccc3)c2)n1 (centres undefined)	Pf Dd2 growth 8.9µM
O=C(COc1ccccc1)N1CCC(c2nc(C3CCOCC3)no2)CC1	none
CCOCc1nc(C2CCCN(C(=O)Cc3ccc(OC)cc3)C2)no1 (centres undefined)	none
COc1ccc(-c2cc(N3CCC(NC(=O)Cc4c(F)cccc4Cl)CC3)n[nH]2)cc1	none
Cc1ccc(C2NC(=O)N(CC(=O)Nc3ccccc3F)C3=C2C(=O)OC3)cc1 (centres undefined)	none
CCOc1ccc2c(c1)c(=O)c(S(=O)(=O)c1ccc(C)cc1)cn2Cc1ccccc1Cl	Pf Dd2 growth 13µM
O=C(O)CCC(=O)N1Cc2ccccc2CC2(CCCN2CC2CCCCC2)C1 (centres undefined)	none
Cn1ncc(N2CCC(NC(=O)Cc3ccc(F)cc3)CC2)cc1=O	none
CN1CCN(c2nc3c(c(=O)[nH]2)CCN(Cc2ccccc2Cl)CC3)CC1	none
CCOc1cc(CNC(=O)C2CCN(c3nc4ccccc4[nH]3)CC2)cc(OCC)c1OCC	none

Compound activity deposited in PubChem by National Center for Advancing Translational Sciences (NCATS).
